# According to PubChem BioAssay (NCI):
# About 79,000 compounds went through this panel and 15% of them were active in at least one assay; those are over-represented in the sample as a whole. Values without a mark were called inactive. Calls of active or inactive are those of the source. No stated cut-off is given here; in the data, active means growth inhibition above about 70%; inactive means the rest.
# Test: NCI Yeast Anticancer Drug Screen. Data for the mec2-1 strain (AID 157)
# Conditions: S. cerevisiae mec2-1 strain, at 50.0 µM, stronger effect = higher value
# Protocol: Growth inhibition of yeast strains with defined genetic alterations is measured as a screen for potential anti-cancer activity. Selected strains with alterations in DNA damage repair or cell cycle control were exposed to compounds and growth inhibition was measured relative to vehicle treated controls. The strain used in this assay is mec2-1
row,SMILES,growth inhibition
1,CN(C)c1ccc(N=Nc2ccc(S(=O)(=O)O)cc2)cc1.CN(C)c1ccc(N=Nc2ccc(S(=O)(=O)O)cc2)cc1.[NH-]C1CCCCC1[NH-].[Pt+2],7.1%
2,C=CCCCCC1CCC2CCC(CCCCC=C)N12 (stereo not given),28.4%
3,COc1ccc(CN)cc1,-9.6%
4,CC(C)CCOC(=O)c1ccccc1OC(=O)Nc1ccc(Cl)cc1[N+](=O)[O-],-16.3%
5,C=CCOC(=O)Nc1ccc(S(=O)(=O)N(CCC)CCC)cc1,-33%
6,Brc1ncnc2c1ncn2C1CCCO1 (stereo not given),-12.8%
7,O=C1CCCC2=C1CC1=C(CCCC1=O)N2c1ccccc1C(=O)O,-20.8%
8,C#CCNC(=O)NCCCl,-3.45%
9,CCOC(=O)C(NC(=O)c1cccc(Cl)c1)(Nc1ccc(S(=O)(=O)Nc2cc(C)on2)cc1)C(F)(F)F (stereo not given),69.3%
10,CC(N)CCCO (stereo not given),-5.5%
11,C/C(=N/NS(=O)(=O)c1ccc(N)cc1)c1ccccc1,-14.8%
12,c1cc2[nH]snc2c2cncc12,9.2%
13,CCc1cc2c(cc1/C(C)=N/N=C(\C)c1cc3c(cc1CC)C(C)(C)CCC3(C)C)C(C)(C)CCC2(C)C,-1.8%
14,O=S(=O)(O)SCCCNCCCCCCCCNCCCSS(=O)(=O)O,-8.85%
15,O=C1N(O)C2(C=CCCC2)/C(=N/O)C12CCCCC2 (stereo not given),-2.3%
16,CC(C)C(O)(C(=O)OCC1=CC[N+]2(C)CCC(O)C12)C(C)O (stereo not given),-15.3%
17,CCC(=O)c1cc2c(cc1O)CC(C(=O)CC)c1ccccc1-2 (stereo not given),6.55%
18,C/C(=N/Nc1ccc([N+](=O)[O-])cc1[N+](=O)[O-])c1ccc(Sc2ccc(/C(C)=N/Nc3ccc([N+](=O)[O-])cc3[N+](=O)[O-])cc2)cc1,-21.1%
19,C=COC(=O)C=C,9.15%
20,COC(=O)/C(=N\NC(C)(C)C)C(C(=O)C(=O)Nc1cc(C)ccc1C)c1nc2ccccc2[nH]c1=O (stereo not given),-6.9%

row,SMILES,growth inhibition
1,Cc1cc(=O)c2cc(Cc3ccc(N)cc3)ccc2[nH]1,-16.7%
2,[N-]=[N+]=C(C(=O)OCC#CCOC(=O)C(=[N+]=[N-])S(=O)(=O)c1ccccc1)S(=O)(=O)c1ccccc1,-20.6%
3,CCCCNC(=O)c1cc2c(cc1Cl)Sc1nccn1S2(=O)=O,-0.3%
4,CC1(n2nc(-c3ccccc3)n(-c3ccccc3)c2=O)CSC1,-22.9%
5,CCCCN(C)CC(C)O (stereo not given),-12.2%
6,O=C1C2=Cc3ccccc3OC2(O)Oc2cc(O)ccc21 (stereo not given),11.2%
7,COC1OC(COS(C)(=O)=O)C(OS(C)(=O)=O)C(OS(C)(=O)=O)C1OS(C)(=O)=O (stereo not given),-7.05%
8,CCNC(=O)OC(C)C(O)c1ccccc1 (stereo not given),11.6%
9,CC(C)CCN(CC(C)C)C(=O)c1ccc([N+](=O)[O-])cc1 (tested in a mixture with another compound),0.6%
10,CCN(Cc1cccc(S(=O)(=O)O)c1)c1ccc(C(=C2C=CC(=[N+](C)C)C=C2)c2ccc(N(C)C)cc2)c(S(=O)(=O)O)c1,54.8%
11,Cn1ncc(=O)[nH]c1=O,-5.2%
12,Cc1csc(NC(=O)C2C3CCC(O3)C2C(=O)O)n1 (stereo not given),-11.2%
13,Fc1cccc(CSC(=S)Nc2ccc(Cl)c(C(F)(F)F)c2)c1,99.5% (active)
14,CC(=O)n1c2ccccc2c2nc3ccccc3nc21,10.4%
15,CCCCCCCCCCCCCC1CCC(CC)N1 (stereo not given),93.7% (active)
16,COCOc1ccc(C=O)cc1,13.1%
17,CN(C)CCCSc1nc2ccccc2[nH]1,-13.8%
18,CCN(CC)Cc1ccccc1CO,6.15%
19,CCCCCCC(C)CC(=O)O (stereo not given),-3.85%
20,COC(=O)c1c(C)cc(C)c(C(C)=O)c1O,-14.8%
